Test results taken from PubChem BioAssay (NCATS).
Results filed as inconclusive are left out. Active and inactive are the calls of the source. Calls follow the shape of the dose curve; as a rule, active = well fitted curve in the direction sought with a large enough effect; inconclusive = small, poorly fitted or top-dose-only effect, or another doubt; inactive = no such curve, though single readings can be large; an effect the other way counts as inactive or inconclusive.

Legend:
[1] = qHTS to identify inhibitors of the type 1 interferon - major histocompatibility complex class I in skeletal muscle: primary screen against the NCATS LOPAC collection (AID 1347405);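 also: lytic HiBiT luminescence reporting HLA-B protein level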; also: potency is read from the fitted curve at half-maximal effect
How it was run: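 Immortalized human C25cl48 myoblasts with HiBiT knocked into endogenous HLA-B*08:01 were stimulated with 4.0 ng/ml IFN-beta and given compounds in a 7-point, 1:4.3 titration from 46 uM final; after 24 hrs, lytic HiBiT luminescence was read.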

[2] = qHTS for inhibitors of adenylyl cyclases using a fission yeast platform: a pilot screen against the NCATS LOPAC library (AID 1347410)
How it was run: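 Fission yeast qHTS: CHP2027 cells (AC9-GNAS-PDE4D2, fbp1-GFP), 5x10^6 cells/mL working density, EMM + His/Lys/Ura; LOPAC at up to 57 µM final; 18 h dark, 30C; GFP by laser cytometry. DPI positive control, DMSO vehicle.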

[3] = Validation qHTS assay for inhibitors of Activation Induced Cytidine Deaminase (AID): UDG Counterscreen signal (AID 1347427)
How it was run: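 Counterscreen read of UDG activity (2 U/mL, 4/3x) in the FRET deamination format with AID (1 uM, 4/3x), DJC20/DJC23 substrates (250 nM, 4x), 4 h at room temperature. NaOH stop, fluorescence at 560 ex/665 em.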

[4] = molecular target: Single-stranded DNA cytosine deaminase (Homo sapiens) (UniProt Q9GZX7); assay: Validation qHTS assay for inhibitors of Activation Induced Cytidine Deaminase (AID): AID signal (AID 1347429)
How it was run: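 AID and UDG were combined and compounds added at final up to 114 uM, then DJC20/DJC23 FRET substrate was added for 4 hr at room temperature. NaOH was then added for 30 min before fluorescence was read at 540/590 nm.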

[5] = Primary qHTS for inhibitors of La Crosse Virus (LACV) - induced cell death in SH-SY5Y cells (AID 1508616);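 also: top concentration of the series differs between compounds; higher means more rescue of cells from virus-induced death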
How it was run: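 Luminescent ATP readout (ATPLite 1step, 5 min room temperature) measured rescue from LACV-induced death after 6 days of infection at 0.01 MOI; normalized to infected DMSO wells and uninfected DMSO wells.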

[6] = qHTS for Inflammasome Signaling Inhibitors: IL-1-beta AlphaLISA screen against the NCATS CANVASS Library (AID 1347379); details: THP-1 LPS/ATP, IL-1B AlphaLISA secretion, 16 h; at 57.5 µM (top of the series) unless noted;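 also: human THP-1 cells primed with LPS then triggered with ATP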
How it was run: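 Human THP-1 cells were pretreated 1 hr at 37 °C with compounds (up to 57.5 uM final), then stimulated with LPS (250 ng/mL final) and ATP (1.25 mM final). Secreted IL-1B was read by AlphaLISA after 16 hr.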

[7] = Inflammasome Signaling qHTS Counterscreen: IL-1-beta AlphaLISA counterscreen against the NCATS CANVASS Library (AID 1347381);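 also: cell-free check with purified IL-1β in medium and no THP-1 cells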
How it was run: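 To flag interference with the AlphaLISA read-out, a known amount of purified IL-1-beta (4 pg) replaced cell supernatant. Detection used anti-IL-1-beta acceptor beads, biotinylated antibody and streptavidin donor beads at room temperature.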

[8] = Cytotoxicity qHTS for assessment of Hepg2 cells membrane integrity screened against the NCATS CANVASS Library (AID 1347387)
How it was run: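 HepG2 cells (2000/well) attached overnight at 37C, then received compounds in an 11-point series at 0.59 nM - 46 uM final for 5 hr. LDH release was detected fluorometrically (ex 560/em 590 nm) with CytoTox-ONE reagent after 10 min at room temperature.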

[9] = qHTS for Activators of p53 Stress Response Pathway screened against the NCATS CANVASS Library (AID 1347388)
How it was run: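 Beta-lactamase reporter driven by p53 response elements in HCT-116 cells, read as the 460 nm/530 nm emission ratio after CCF4 loading, following 16 h of exposure to an 11-point series. Cell viability was measured in the same wells by CellTiter-Glo luminescence.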

[10] = qHTS assay for small molecule disruptors of mitochondrial membrane potential screened against the NCATS CANVASS Library (AID 1347389); also: nearly all actives have a fitted effect of over 60% in size
How it was run: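 HepG2 cells (2,000/well) were plated overnight at 37C, exposed to compound for 1 hr at 37C/5% CO2, then loaded with Mito-MPS dye for 30 min. Depolarization was read as a drop in red (590 nm) to green (535 nm) fluorescence ratio.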

[11] = Secretion counterscreen for inhibitors of the SERCaMP assay screened against the NCATS CANVASS Library (AID 1347390);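 also: light from luciferase secreted into medium read as a measure of general secretion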
How it was run: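 SH-SY5Y-GLuc STOP cells; 4 h attach; cpds 0.001 - 77 uM (qHTS, 11 pts), 20 h 37C/5% CO2; coelenterazine in glow buffer; luminescence, 5 s exposure.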

[12] = qHTS for activators of Nrf2/ARE signaling pathway screened against the NCATS CANVASS Library (AID 1347391); also: nearly all actives have a fitted effect of over 60% in size
How it was run: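 ARE-bla HepG2 beta-lactamase reporter cells, 2000 cells/well, were preincubated 5 h, then exposed to compounds (11-point series) for 16 h at 37C. CCF4 fluorescence (ex 405, em 460/530 nm) after 2 h at room temperature.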

[13] = qHTS for activators of dead-cell proteases activity screened against the NCATS CANVASS Library (AID 1347392);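 also: luminescence from protease leaking out of membrane-damaged cells cleaving impermeant substrate; rising signal means more cytotoxicity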
How it was run: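 Compounds are pin-transferred onto attached HepG2 cells, giving 11 final concentrations. After 5 h at 37C, AAF-aminoluciferin reagent is added and luminescence is recorded at room temperature.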

[14] = qHTS for inhibitors of ER calcium dysfunction: SERCaMP assay screened against the NCATS CANVASS Library (AID 1347393);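 also: lower secreted reporter signal means inhibitor of ER calcium depletion; nearly all actives have a fitted effect of over 40% in size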
How it was run: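 Thapsigargin-induced ER calcium depletion drives GLuc-SERCaMP secretion from SH-SY5Y cells; compounds given 16 h beforehand were scored by lowered coelenterazine luminescence after 4 h challenge.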

[15] = Vero-766 cells viability qHTS against the NCATS CANVASS Library: Counterscreen for Zika virus inhibition assay (AID 1347394); also: nearly all actives have a fitted effect of over 60% in size
How it was run: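 Vero 766, no virus; 1000 cells/well; o/n attach; cpd 11-pt; 72 h, 37C, 5% CO2; CTG luminescence; cell-free media wells = 100% inhibition.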

[16] = qHTS for inhibitors of Wild type Zika virus screened against the NCATS CANVASS Library (AID 1347396);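 also: ATP luminescence of surviving cells so rescue from viral cell killing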
How it was run: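 Luminescent CellTiter Glo read-out of virus-induced cytotoxicity, 72 h post-infection, in Vero 766 cells. Compounds were tested at 11 concentrations; uninfected, vehicle-treated wells defined 100% inhibition.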

[17] = Viability qHTS for inhibitors of the SERCaMP assay screened against the NCATS CANVASS Library (AID 1347400); also: nearly all actives have a fitted effect of over 70% in size
How it was run: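 SH-SY5Y-GLuc SERCaMP MJH297-derived cells (1000 cells/well) were pre-incubated 4 h at 37C, then exposed to compounds for 48 h. Viability was read as CellTiter-Glo luminescence; bortezomib served as positive control.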

[18] = Redox Reaction Profiling qHTS: Assay Interference Panel against the NCATS CANVASS Library (AID 1347401)
How it was run: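 Cell-free redox surrogate: 5 uM resazurin + 200 uM DTT, 50 mM HEPES pH 7.3/50 mM NaCl; cpds pinned, 11-pt qHTS; Ex525/Em598 read t0 and t=15 min, dark.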

[19] = qHTS to identify inhibitors of the type 1 interferon - major histocompatibility complex class I in skeletal muscle: primary screen against the NCATS Mechanism Interrogation Plate v5.0 (MIPE) Libary (AID 1347411); also: nearly all actives have a fitted effect of over 65% in size
How it was run: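 Immortalized human C25cl48 myoblasts with HiBit knocked into endogenous HLA-B*08:01 were stimulated with 4.0 ng/ml IFN-beta and exposed to compounds (11-point 1:3 titration, top 46 uM final) for 24 hrs at 37 C; HiBiT lytic luminescence measured.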

Measured: Potency

Single-stranded DNA cytosine deaminase (Homo sapiens), sequence (Q9GZX7 whole entry, looked up): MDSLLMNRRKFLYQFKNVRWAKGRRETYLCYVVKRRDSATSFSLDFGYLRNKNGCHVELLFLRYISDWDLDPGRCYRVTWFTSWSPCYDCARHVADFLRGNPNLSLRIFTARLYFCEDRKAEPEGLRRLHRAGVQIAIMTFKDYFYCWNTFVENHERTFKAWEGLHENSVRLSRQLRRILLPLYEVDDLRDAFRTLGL

Cn1c(=O)c2[nH]c(C3CCCC3)nc2n(C)c1=O
inactive: [1] | [2] | [3] | [4]

Nc1ccc2c3c(cccc13)C(=O)NC2=O
inactive: [1] | [2] | [3] | [4]

COc1ccccc1N1CCN(CCCCN2C(=O)c3ccccc3C2=O)CC1
inactive: [1] | [2] | [3] | [4] | [5]

O=c1[nH]c(=O)c2nc3ccccc3nc2[nH]1
inactive: [1] | [2] | [3] | [4] | [5]

O=c1ccc2c(OCCCCc3ccccc3)c3ccoc3cc2o1
inactive: [1] | [2] | [3] | [4] | [5]

C[C@H](O)C(=O)C1=Nc2c(nc(N)[nH]c2=O)NC1
inactive: [1] | [2] | [3] | [4] | [5]

CCCCCCCCCC(=O)NC(CN1CCOCC1)[C@H](O)c1ccccc1 (stereo not given in full)
inactive: [1] | [2] | [3] | [4] | [5]

O=c1onc2cnc3ccccc3n12
inactive: [1] | [2] | [3] | [4] | [5]

Cn1ccnc1
inactive: [1] | [2] | [3] | [4] | [5]

Nc1ncnc2c1nc(Br)n2C1OC2COP(=O)(O)O[C@@H]2C1O (stereo not given in full)
inactive: [1] | [2] | [3] | [4] | [5]

COC(=O)C(C)(N)Cc1ccc(O)cc1 (stereo not given)
inactive: [1] | [2] | [3] | [4] | [5]

c1ccc(CN2CCC3(CCCc4ccccc43)CC2)cc1
inactive: [1] | [2] | [3] | [4]

NCC(O)C1CCCCCCC1 (stereo not given)
inactive: [1] | [2] | [3] | [4]

O=C1OC(=O)C2C3CCC(O3)C12 (stereo not given)
inactive: [1] | [2] | [3] | [4]

CC1CCN(CC[C@H]2CCCN2S(=O)(=O)c2cccc(O)c2)CC1
inactive: [1] | [2] | [3] | [4] | [5]

CCN(c1nc(N)c(C(=O)N=C(N)N)nc1Cl)C(C)C
inactive: [1] | [2] | [3] | [4]

CN(C)CCC(c1ccc(Br)cc1)c1ccccn1 (stereo not given)
inactive: [1] | [2] | [3] | [4]

O=C(O)Cc1c[nH]c2ccc(O)cc12
inactive: [6] inactive [at 114 µM] | [7] | [8] | [9] | [10] | [11] | [12] | [13] | [14] | [15] | [16] | [17] | [18] | [1] | [2] | [3] | [4]

COc1ccc(-c2cc3ncc(C)n3c(Nc3ncccc3C(N)=O)n2)cc1OC
active: [1] 3.16 µM
inactive: [2] | [3] | [4]

NC[C@@H]1O[C@H](c2ccccc2)Cc2c1ccc(O)c2O
inactive: [1] | [2] | [3] | [4] | [5]

O=C(O)c1cc2cc(F)ccc2[nH]1
inactive: [1] | [2] | [3] | [4] | [5]

O=c1ccn([C@@H]2O[C@H](COP(=O)(O)OP(=O)(O)O)[C@@H](O)[C@H]2O)c(=O)[nH]1
inactive: [1] | [2] | [3] | [4] | [5]

CC1=C(/C=C/C(C)=C/C=C/C(C)=C\C(=O)O)C(C)(C)CCC1
inactive: [1] | [2] | [19] | [3] | [4] | [5]

NC1(C(=O)O)CC1
inactive: [1] | [2] | [3] | [4] | [5]

Cc1cc(Cn2cnc3c2C[C@@H](C(=O)O)N(C(=O)C(c2ccccc2)c2ccccc2)C3)ccc1N
inactive: [1] | [2] | [3] | [4] | [5]

CCCCCCCCCC[Si](C)(C)CCC(=O)NC(Cc1ccc(C)cc1)c1ccccc1 (stereo not given)
inactive: [1] | [2] | [3] | [4] | [5]

Cc1ccc2c(c1)C(N1CCN(C)CC1)=Nc1cccnc1N2
inactive: [1] | [2] | [3] | [4] | [5]

Brc1c(Br)c(Br)c2[nH]cnc2c1Br
inactive: [2] | [3] | [4] | [5]
active: [1] 12.6 µM

O=C(OCCN1CCOCC1)C1(c2ccccc2)CCCCC1
inactive: [1] | [2] | [3] | [4] | [5]

O=c1[nH]c2cc(Cl)ccc2c(O)c1-c1ccc(Oc2ccccc2)cc1
active: [1] 8.91 µM
inactive: [2] | [3] | [4] | [5]

N[C@@H](Cc1c[nH]c2ccccc12)C(=O)O
inactive: [1] | [2] | [3] | [4] | [5]

CN1CCC2(CCN3CCc4c(oc5ccccc45)C3C2)N(C)C1=O (stereo not given)
inactive: [1] | [2] | [3] | [4] | [5]

NCC(O)(CS(=O)(=O)O)c1ccc(Cl)cc1 (stereo not given)
inactive: [1] | [2] | [3] | [4] | [5]

CC(N)=O
inactive: [1] | [2] | [3] | [4] | [5]

CC(N)(C(=O)O)c1ccc(C(=O)O)cc1 (stereo not given)
inactive: [1] | [2] | [3] | [4] | [5]
